Assay in all cases: Confirmatory Screen for Target Class Profiling of Small Molecule Inhibitors of Methyltransferases (AID 1745852); on activity change, negative = inhibition: on the % scale 0 is the no-effect control and ±100 the full control effect
Assay [1] addresses Catechol O-methyltransferase (Homo sapiens) (UniProt P21964). Conditions: MTase-Glo luminescence, SAH detection, recombinant enzyme; measured here: COMT max response; stronger effect = lower value.
The target in assay [2] is Guanidinoacetate N-methyltransferase (Homo sapiens) (UniProt Q14353). To be noted: MTase-Glo luminescence, SAH detection, recombinant enzyme; activity change, negative = inhibition: at 57.3 µM (top of the series) unless noted; series mostly up to 57.3 µM.
Assay [3] deals with Nicotinamide N-methyltransferase (Homo sapiens) (UniProt P40261). To be noted: MTase-Glo luminescence, SAH detection, recombinant enzyme; measured here: NNMT max response; stronger effect = lower value.
Sequence of Nicotinamide N-methyltransferase (Homo sapiens) (P40261 whole entry, looked up): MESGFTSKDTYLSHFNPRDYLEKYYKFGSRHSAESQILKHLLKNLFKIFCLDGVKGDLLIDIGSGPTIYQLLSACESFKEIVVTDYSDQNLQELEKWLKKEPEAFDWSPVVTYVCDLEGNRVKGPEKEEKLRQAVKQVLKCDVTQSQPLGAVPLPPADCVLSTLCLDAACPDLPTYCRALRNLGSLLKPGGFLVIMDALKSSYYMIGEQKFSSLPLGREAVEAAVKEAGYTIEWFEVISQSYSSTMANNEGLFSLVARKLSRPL
The target in assay [4] is Phenylethanolamine N-methyltransferase (Homo sapiens) (UniProt P11086). Conditions: MTase-Glo luminescence, SAH detection, recombinant enzyme; measured here: PNMT max response; stronger effect = lower value.
Sequence of Phenylethanolamine N-methyltransferase (Homo sapiens) (P11086 whole entry, looked up): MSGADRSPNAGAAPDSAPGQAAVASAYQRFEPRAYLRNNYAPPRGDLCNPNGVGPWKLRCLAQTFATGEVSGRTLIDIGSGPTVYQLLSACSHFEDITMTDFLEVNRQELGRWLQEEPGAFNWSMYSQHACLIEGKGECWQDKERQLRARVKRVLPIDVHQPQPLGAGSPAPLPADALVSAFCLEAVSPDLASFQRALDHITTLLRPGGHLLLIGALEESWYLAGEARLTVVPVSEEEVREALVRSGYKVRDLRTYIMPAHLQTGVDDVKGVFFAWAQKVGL

Sequence of Catechol O-methyltransferase (Homo sapiens) (P21964 whole entry, looked up): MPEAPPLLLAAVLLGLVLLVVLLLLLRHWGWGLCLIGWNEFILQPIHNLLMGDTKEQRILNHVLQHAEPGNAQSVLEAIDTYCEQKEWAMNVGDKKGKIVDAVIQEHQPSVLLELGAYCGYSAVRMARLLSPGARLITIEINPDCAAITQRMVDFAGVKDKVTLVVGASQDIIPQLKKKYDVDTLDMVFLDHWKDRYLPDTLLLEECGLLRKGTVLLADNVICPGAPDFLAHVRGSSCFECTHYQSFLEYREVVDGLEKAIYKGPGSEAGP

Regarding `COc1cccc(NC(=O)Cn2c(=O)oc3cc(S(=O)(=O)N4CCCCC4C)ccc32)c1` (stereo not drawn), the activity in assay [1] is 0.845%; in assay [3], -2.27%; in assay [4] it was -70.8%. In addition, the activity change, negative = inhibition in assay [2] was -1.86%.

Regarding `CC(C)Cn1c(=O)c2ccccc2n2c(CCC(=O)N3CCC(Cc4ccccc4)CC3)nnc12`, the activity in assay [1] was -2.5%; in assay [3], -56.6%; in assay [4], -9.36%. Moreover, in assay [2], the activity change, negative = inhibition turned out to be 0.755%.
